Hit rate of the full screen: of about 17,000 compounds, about 75 (0.4%) were called active.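 Rule for the calls: active = compounds whose four printed spots each glow above background more than chance allows, each with a p-value under 7%; inactive = the rest.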 The full list was thinned out, with actives kept by preference.
System: mutant tumor protein p53 (GST-tagged), Homo sapiens
Assay: binders of human mutant p53, primary screen, biochemical, small molecule microarray, anti-GST fluorescence (AID 624136)
Details: small molecule microarray binding

outcome, inactive:
COc1ccc(CN(C)C[C@H]2Oc3c(NS(=O)(=O)c4ccc(Cl)cc4)cccc3C(=O)N([C@H](C)CO)C[C@@H]2C)cc1
C[C@@H]1CCCCO[C@H](CN(C)Cc2ccccc2)[C@@H](C)CN([C@H](C)CO)C(=O)c2cc(NS(C)(=O)=O)ccc2O1
COc1ccc(NC(=O)Nc2cccc3c2O[C@@H](CN(C)Cc2ccncc2)[C@H](C)CN([C@H](C)CO)C3=O)cc1
CC(C)NC(=O)Nc1ccc2c(c1)C(=O)N([C@H](C)CO)C[C@@H](C)[C@@H](CN(C)S(=O)(=O)c1cccs1)OCCCC[C@@H](C)O2
COc1ccc(S(=O)(=O)Nc2ccc3c(c2)CC(=O)N([C@@H](C)CO)C[C@@H](C)[C@@H](CN(C)C)O3)cc1
C[C@@H]1CN([C@H](C)CO)C(=O)c2cccc(NC(=O)Nc3cccc4ccccc34)c2O[C@@H]1CN(C)C(=O)Nc1ccc(F)cc1
Cc1noc(C)c1NC(=O)Nc1cccc2c1O[C@@H](CN(C)Cc1ccc(C(F)(F)F)cc1)[C@@H](C)CN([C@@H](C)CO)C2=O
C[C@H]1CN([C@@H](C)CO)C(=O)c2cccc(NS(=O)(=O)c3ccccc3)c2O[C@@H]1CN(C)C(=O)Nc1ccc(C(F)(F)F)cc1
CCC(=O)O[C@]1(C(=O)CCl)[C@@H](C)CC2C3CCC4=CC(=O)C=C[C@]4(C)[C@@]3(F)[C@@H](O)C[C@@]21C (stereo partly specified)
Cc1cc(C(=O)Nc2cccc3c2O[C@@H](CN(C)C(=O)Nc2ccc(F)cc2)[C@H](C)CN([C@@H](C)CO)C3=O)n(C)n1
C[C@H]1CN([C@@H](C)CO)C(=O)c2cccc(NS(=O)(=O)c3ccc(Cl)cc3)c2O[C@H]1CN(C)Cc1ccc2c(c1)OCO2
CNC[C@H]1Oc2ccc(NC(=O)Nc3ccc4c(c3)OCO4)cc2CC(=O)N([C@H](C)CO)C[C@H]1C
C[C@@H]1CCCCO[C@@H](CN(C)Cc2ccc(C(=O)O)cc2)[C@H](C)CN([C@@H](C)CO)C(=O)c2cc(NC(=O)Nc3ccc(C(F)(F)F)cc3)ccc2O1
CCNc1nc(SCCOc2ccccc2)nc(N(C)C)n1
COC(=O)C1=CO[C@@H](O[C@@H]2O[C@H](CO)[C@@H](O)[C@H](O)[C@H]2O)[C@@H]2[C@@](C)(O)[C@@H](OC(=O)/C=C/c3ccc(OC)c(OC)c3)C[C@]12O
O=C(C1=C[C@H](c2ccc(C(F)(F)F)cc2)C[C@H](OCc2ccc(CO)cc2)O1)N1CCN(Cc2ccccc2)CC1
C[C@H](CO)N1C[C@H](C)[C@H](CN(C)C(=O)Nc2ccc(C(F)(F)F)cc2)Oc2ccc(NS(C)(=O)=O)cc2CC1=O
COc1ccc(CN(C)C[C@H]2Oc3ccc(NC(=O)Cn4cnnn4)cc3CC(=O)N([C@@H](C)CO)C[C@@H]2C)cc1
COc1cc(C(C)=O)ccc1OCC(O)Cn1nc(C)cc1C (stereo unspecified)
C[C@@H]1CCCCO[C@@H](CN(C)S(=O)(=O)c2ccccc2)[C@H](C)CN([C@H](C)CO)C(=O)c2cc(NC(=O)CCC(F)(F)F)ccc2O1
CCc1ccc2c(c1)c1nc3ccccc3nc1n2CC(=O)OC
COc1ccc(CN(C)C[C@@H]2Oc3ccc(NC(=O)Nc4ccc(OC)cc4)cc3C(=O)N([C@H](C)CO)C[C@H]2C)cc1
C[C@@H]1CCCCO[C@H](CN(C)Cc2ccncc2)[C@H](C)CN([C@H](C)CO)C(=O)c2cc(NC(=O)Nc3ccccc3)ccc2O1
CC(=O)c1cccc(NC(=O)c2ccc(CNS(=O)(=O)c3ccc(C(C)(C)C)cc3)cc2)c1
O=C1O[C@@H](c2ccccc2)[C@@H](c2ccccc2)N2[C@@H](c3ccccc3OCCO)[C@]3(C(=O)Nc4ccc(C#CC5(O)CCCCCC5)cc43)[C@@H](C(=O)N3CCCCCCC3)[C@H]12
C[C@H](CO)N1C[C@H](C)[C@@H](CN(C)C(=O)Nc2ccccc2F)OCc2cn(nn2)CCCC1=O
C[C@@H]1CCCCO[C@H](CN(C)C(=O)c2ccccc2)[C@H](C)CN([C@@H](C)CO)C(=O)c2cc(NC(=O)Nc3ccc4c(c3)OCO4)ccc2O1
COC(=O)C(CC#Cc1ccc2c(c1)[C@]1(C(=O)N2)[C@H](c2ccccc2OCCO)N2[C@H](c3ccccc3)[C@H](c3ccccc3)OC(=O)[C@H]2[C@@H]1C(N)=O)C(=O)OC
C[C@@H]1CN([C@@H](C)CO)C(=O)c2cccc(NC(=O)c3ccncc3)c2O[C@H]1CN(C)S(=O)(=O)c1ccc(F)cc1
C[C@H](CO)N1C[C@H](C)[C@H](CN(C)C)Oc2ccc(NC(=O)Cc3ccccc3)cc2CC1=O
Cn1nnnc1SCC(=O)Nc1cccc(NC(=O)C23CC4CC(CC(C4)C2)C3)c1
Cc1ccc(-c2cn3c4c(sc3n2)CCCC4)cc1
C[C@H]1CN([C@@H](C)CO)C(=O)c2cccc(NC(=O)C3CCOCC3)c2O[C@@H]1CN(C)C(=O)Nc1cccc2ccccc12
CC(=O)CC(=O)N1C(=O)N(C)[C@@]2(C)Oc3ccccc3[C@@H]1[C@H]2COC(=O)c1ccccc1
CC(C)NC(=O)Nc1ccc2c(c1)C(=O)N([C@@H](C)CO)C[C@H](C)[C@H](CN(C)C(=O)Nc1ccc(F)cc1)OCCCC[C@@H](C)O2
Cc1noc(C)c1NC(=O)Nc1ccc2c(c1)CC(=O)N([C@H](C)CO)C[C@@H](C)[C@@H](CN(C)Cc1ccncc1)O2
COc1ccc(C)cc1NC(=O)CSc1nc(SC)ns1
Cc1ccc(C(=O)C2C(=O)C(=O)N(Cc3cccnc3)C2c2ccc(Cl)c(Cl)c2)o1 (stereo unspecified)
C[C@H]1CN([C@@H](C)CO)C(=O)c2cccc(NC(=O)Nc3ccc(C(F)(F)F)cc3)c2O[C@H]1CN(C)C(=O)NC1CCCCC1
COc1ccc(NC(=O)Nc2cccc3c2O[C@@H](CN(C)S(=O)(=O)c2cn(C)cn2)[C@H](C)CN([C@@H](C)CO)C3=O)cc1
C[C@H](CO)N1C[C@H](C)[C@H](CN(C)S(=O)(=O)c2cn(C)cn2)Oc2c(NC(=O)c3ccncc3)cccc2C1=O
COc1ccc(S(=O)(=O)Nc2ccc3c(c2)CC(=O)N([C@H](C)CO)C[C@H](C)[C@@H](CN(C)C)O3)cc1
C=CC(C)(O)CCC1(C)C2=C(C(OC(C)=O)C(OC(C)=O)C1C)C(C)(C)CCC2 (stereo unspecified)
Cc1noc(C)c1S(=O)(=O)N(C)C[C@H]1Oc2ccc(NC(=O)CCN3CCOCC3)cc2CC(=O)N([C@H](C)CO)C[C@H]1C
C=C1C[C@@H]2COC(=O)[C@]2(Cc2ccc3ccccc3c2)C1
COc1ccc(S(=O)(=O)N(C)C[C@@H]2Oc3ccc(NC(=O)CCC(F)(F)F)cc3C(=O)N([C@@H](C)CO)C[C@@H]2C)cc1
C[C@@H]1CCCCO[C@H](CN(C)C(=O)Nc2ccccc2)[C@H](C)CN([C@H](C)CO)C(=O)c2cc(N(C)C)ccc2O1
OCCNc1nc(Nc2ccc(Cl)cc2)nc(N2CCCCC2)n1
O=C(CCc1nc(-c2ccccc2Cl)no1)Nc1ccccc1[N+](=O)[O-]
C[C@H](CO)N1C[C@H](C)[C@H](CN(C)Cc2ccncc2)Oc2ccc(NC(=O)Cc3cn(C)c4ccccc34)cc2CC1=O
C[C@H](CO)N1C[C@H](C)[C@@H](CN(C)CC2CCCCC2)Oc2ccc(NC(=O)Cn3cnnn3)cc2CC1=O
C[C@@H]1CN([C@@H](C)CO)C(=O)c2cccc(NS(=O)(=O)c3ccc(F)cc3)c2O[C@H]1CN(C)C(=O)NC1CCCCC1
CO[C@H]1C(=O)c2c(O)c(CC=C(C)C)c(O)c(CC=C(C)C)c2O[C@@H]1c1ccc(O)cc1
CCO/C([O-])=N\c1c[n+](N2CCOCC2)no1
C[C@H](CO)N1C[C@H](C)[C@H](CN(C)C(=O)c2ccccc2)OCCCC[C@H](C)Oc2ccc(NS(C)(=O)=O)cc2C1=O
COc1cc(C2OC(c3cc(OC)c(OC)c(OC)c3)C(C)C2C)cc(OC)c1OC (stereo unspecified)
O=C1O[C@H](c2ccccc2)[C@H](c2ccccc2)N2[C@H]1[C@@H](C(=O)N1CCN(c3ncccn3)CC1)[C@]1(C(=O)Nc3ccccc31)[C@H]2c1ccc(OCCO)cc1
C[C@@H]1CN([C@@H](C)CO)C(=O)c2cccc(NC(=O)Nc3ccc(C(F)(F)F)cc3)c2O[C@@H]1CN(C)S(=O)(=O)c1cccs1
C[C@H]1CN([C@@H](C)CO)C(=O)c2cc(NC(=O)Nc3ccccc3)ccc2O[C@@H]1CN(C)C(=O)Nc1ccccc1
C[C@H](CO)N1C[C@H](C)[C@H](CN(C)C(=O)Nc2ccc3c(c2)OCO3)Oc2ncc(Br)cc2C1=O
C[C@@H]1CN([C@H](C)CO)C(=O)c2cc(NS(=O)(=O)c3ccccc3)ccc2O[C@H]1CN(C)C(=O)Nc1ccc2c(c1)OCO2
C[C@H]1CN([C@@H](C)CO)C(=O)Cc2cc(NC(=O)NC3CCCCC3)ccc2O[C@H]1CN(C)S(=O)(=O)c1ccccc1
O=C(OCC1OC(Oc2ccc(O)cc2COC(=O)C2(O)C(O)CCC(O)C2O)C(O)C(O)C1O)c1ccccc1 (stereo unspecified)
Cc1ccc(C)c(S(=O)(=O)NC(C)C(=O)Nc2ccc(Br)cc2F)c1 (stereo unspecified)
Cc1noc(C)c1S(=O)(=O)N(C)C[C@@H]1Oc2ccc(NC(=O)C3CC3)cc2CC(=O)N([C@@H](C)CO)C[C@@H]1C
C[C@H](CO)N1C[C@H](C)[C@H](CN(C)Cc2ccccc2)OCCCC[C@H](C)Oc2ccc(NC(=O)CCC(F)(F)F)cc2C1=O
C[C@H](CO)N1C[C@H](C)[C@H](CN(C)C)Oc2c(NC(=O)C3CCOCC3)cccc2C1=O

outcome, active:
C[C@@H]1CN([C@H](C)CO)C(=O)Cc2cc(NC(=O)C3CC3)ccc2O[C@H]1CN(C)Cc1ccc(Cl)c(Cl)c1
COc1ccc(C#Cc2ccc3c(c2)[C@]2(C(=O)N3)[C@H](c3ccccc3OCCO)N3[C@H](c4ccccc4)[C@H](c4ccccc4)OC(=O)[C@H]3[C@@H]2C(=O)N2CCCCCCC2)cc1
O=C1O[C@@H](c2ccccc2)[C@@H](c2ccccc2)N2[C@@H](c3ccccc3OCCO)[C@]3(C(=O)Nc4ccccc43)[C@@H](C(=O)N3CCCCCCC3)[C@H]12
C[C@@H]1CN([C@@H](C)CO)C(=O)c2cc(NC(=O)Nc3ccc4c(c3)OCO4)ccc2O[C@@H](C)CCCCO[C@@H]1CN(C)Cc1ccccc1
